# ± gives the standard deviation of the averaged measurements. Whole data set: some 33,000 sequences, median “E-score (rank enrichment, -0.5 to 0.5)” near -0.0068, cut for the highest 2% near 0.24. Many of the other results were omitted from the sample, so the highest values are more common in it than they were.
# System: muMax20 (Max(13-93) K31hArg/K57hArg, M65Nle)
# Assay: PBM 8-mer E-score (E-score (rank enrichment, -0.5 to 0.5)); higher = stronger preferential binding
# Protocol: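 Protein binding microarray (universal PBM chip covering all 10-mers in fixed probe flanks) with chemically synthesized human Max(13-93) bHLH-LZ analogs (not full-length Max) bearing noncanonical residues (hArg, Tha, Aib, Nle at 65) and aromatic Cys staples. Read-out per 8-mer (and its reverse complement): E-score (rank-based enrichment, -0.5 to 0.5) and Z-score of median probe intensity.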
row,Sequence,PBM 8-mer E-score
1,ACCGAGAA,-0.187 ± 0.0095
2,AATGTTGA,-0.00564 ± 0.1
3,CATGCAAG,0.118 ± 0.015
4,AATGTCAT,0.0752 ± 0.093
5,CGTCTGGA,-0.178 ± 0.11
6,AAACGAGA,0.18 ± 0.13
7,ATGCATGA,0.276 ± 0.055
8,AACAATTG,0.131 ± 0.0086
9,ATACATCA,0.21 ± 0.061
10,CCACGTGC,0.463 ± 0.03
11,AATATGGA,0.156 ± 0.017
12,ATACGTAT,0.308 ± 0.0025
13,AAAAGACA,0.237 ± 0.011
14,ATGTAGAA,0.264 ± 0.0091
15,GACGGGGA,-0.043 ± 0.026
16,AAAAATAA,0.0636 ± 0.065
17,AGAAGCAA,0.1 ± 0.028
18,AACCATTA,0.269 ± 0.0088
19,ACCACGCC,-0.112 ± 0.055
20,AGCACGCG,0.238 ± 0.13
21,ACAGAGTC,-0.0304 ± 0.021
22,AAAGAAAG,0.084 ± 0.006
23,ACTTGATA,0.242 ± 0.033
24,AATTAAGA,0.253 ± 0.013
25,AACAATAG,0.0278 ± 0.047

row,Sequence,PBM 8-mer E-score
1,ACGTGGTC,0.213 ± 0.093
2,GAAAAATA,0.158 ± 0.027
3,CTCATACC,0.014 ± 0.025
4,AATAAAAC,0.271 ± 0.01
5,TAGAAGAA,-0.0576 ± 0.025
6,AAGATGAG,-0.0108 ± 0.035
7,ATATCTTA,0.0954 ± 0.0085
8,ACATGAGA,0.253 ± 0.039
9,ACCTAGCG,-0.048 ± 0.057
10,CCGTGAGA,-0.189 ± 0.067
11,GCGACTAC,-0.0421 ± 0.049
12,GAACCTCC,-0.133 ± 0.0052
13,GGGCAAAA,-0.107 ± 0.024
14,ATTTGAAA,0.203 ± 0.025
15,CACTCGCG,-0.0815 ± 0.047
16,ACATGCGG,0.00547 ± 0.099
17,CCTCATCA,-0.0311 ± 0.07
18,TATAAAAA,0.301 ± 0.1
19,CATAATGA,0.0649 ± 0.033
20,CCCCACCC,0.165 ± 0.027
21,ACATCACA,0.221 ± 0.009
22,AAAAAAAT,0.168 ± 0.066
23,CATATAGA,0.145 ± 0.049
24,GGGTGTTA,0.0328 ± 0.0072
25,ATAAGAGG,0.0841 ± 0.026

row,Sequence,PBM 8-mer E-score
1,GAATATTA,0.137 ± 0.083
2,AATAACCA,0.076 ± 0.0086
3,TGAAGACA,-0.094 ± 0.12
4,CCGTTTCC,0.0806 ± 0.018
5,ACACATCT,0.11 ± 0.072
6,GGGAGGGA,0.0486 ± 0.024
7,ATCATGTC,0.225 ± 0.024
8,CCTGTATA,0.116 ± 0.042
9,TAAGAGAA,-0.0222 ± 0.03
10,CTAGCCAG,-0.0885 ± 0.015
11,AAAGTATT,0.221 ± 0.0025
12,CGAGAAGA,0.0468 ± 0.0088
13,GCCGGTCA,-0.116 ± 0.078
14,CCCAAGTC,-0.185 ± 0.0086
15,CACATGTC,0.12 ± 0.087
16,ACTTCCGC,-0.0937 ± 0.045
17,AATACTAC,0.197 ± 0.038
18,GGGATGGA,0.0386 ± 0.042
19,CACGTGCC,0.419 ± 0.076
20,CTAATAAA,0.163 ± 0.024
21,ATGCAACG,0.251 ± 0.079
22,TGGTTACA,0.0957 ± 0.036
23,TAATCGTA,0.162 ± 0.0019
24,GAGTCGTA,0.0328 ± 0.034
25,AATATTTG,0.167 ± 0.11

row,Sequence,PBM 8-mer E-score
1,CAACAATA,0.324 ± 0.022
2,GCGTGTCA,0.149 ± 0.2
3,AATACACG,0.256 ± 0.027
4,CCATAGCA,0.0753 ± 0.09
5,AACTCCTT,0.132 ± 0.07
6,GAACGTGA,-0.00796 ± 0.078
7,CGCTCGCA,-0.00112 ± 0.055
8,CGCACCAG,-0.0279 ± 0.043
9,CAGGCGCC,-0.0488 ± 0.0079
10,GAAAACGA,0.0327 ± 0.09
11,CATAAACA,0.252 ± 0.053
12,GATAATTA,0.127 ± 0.021
13,AATTATAA,0.189 ± 0.036
14,CCCAGAGC,-0.115 ± 0.017
15,AGTATACA,0.175 ± 0.1
16,AATAATTA,0.26 ± 0.072
17,ACCATGTC,0.0641 ± 0.067
18,ACATGTTA,0.241 ± 0.085
19,ATAATGTA,0.276 ± 0.0095
20,GTAGACAA,0.173 ± 0.061
21,AAACGGGC,0.0187 ± 0.03
22,GCAGATCA,-0.15 ± 0.0073
23,TGCGGCAA,0.0884 ± 0.051
24,AACATGTT,0.22 ± 0.04
25,AGGTCCTA,-0.128 ± 0.083

row,Sequence,PBM 8-mer E-score
1,GAAGAAAA,0.119 ± 0.022
2,AGATGTGC,-0.0232 ± 0.13
3,ATACAGTG,0.2396 ± 0.0022
4,ACCGCGTG,0.294 ± 0.022
5,CATAATTC,-0.00772 ± 0.086
6,GTCTTCCA,-0.0719 ± 0.098
7,AATCTGCC,-0.0641 ± 0.019
8,ATCACACC,0.12 ± 0.065
9,AGGCGCAA,-0.0721 ± 0.067
10,AAGGATAT,0.247 ± 0.062
11,AATCAGCT,0.298 ± 0.065
12,GCGGGCTA,-0.103 ± 0.02
13,GTGTAAAA,0.113 ± 0.016
14,AATGAATG,0.259 ± 0.058
15,TATAAAGA,0.252 ± 0.053
16,ATAAACAC,0.164 ± 0.11
17,CTATCACA,0.169 ± 0.029
18,TAAACACA,0.218 ± 0.043
19,GCAGGGCC,-0.171 ± 0.013
20,ACATGTCA,0.0739 ± 0.079
21,ATTAATAA,0.274 ± 0.0099
22,AAAGGCCC,0.105 ± 0.034
23,ATCACGTA,0.144 ± 0.055
24,CAAACACG,0.292 ± 0.006
25,ACATAGGC,0.126 ± 0.0047

row,Sequence,PBM 8-mer E-score
1,AATGACAA,0.241 ± 0.033
2,AAATCACA,0.203 ± 0.026
3,GGTAAACA,0.163 ± 0.037
4,GAGGCAAA,0.154 ± 0.077
5,CTATCATA,0.208 ± 0.054
6,CCTAGCCG,-0.253 ± 0.052
7,TCAAGAAA,0.103 ± 0.021
8,CACACGTC,0.0717 ± 0.034
9,GCACATAA,0.151 ± 0.038
10,ACACATAT,0.184 ± 0.053
11,AATATTAC,0.281 ± 0.066
12,CTGTATTA,0.129 ± 0.013
13,AGTATAGC,-0.0321 ± 0.19
14,AACGTGAG,0.0485 ± 0.088
15,AGCTTGCA,-0.0404 ± 0.11
16,GCGTCGAC,-0.038 ± 0.027
17,ATTAGATG,0.226 ± 0.051
18,AATTAACA,0.244 ± 0.008
19,GTTTCCTA,0.307 ± 0.033
20,GTTAATAA,0.227 ± 0.066
21,TAAACAAA,0.184 ± 0.008
22,CAAGCTCG,-0.109 ± 0.086
23,ATGCGCAA,0.0942 ± 0.019
24,AAGTCACG,0.0988 ± 0.052
25,CTTATATC,0.137 ± 0.08

row,Sequence,PBM 8-mer E-score
1,AACAAATC,0.243 ± 0.016
2,CCCACGCC,-0.00197 ± 0.078
3,GTATAAAC,0.137 ± 0.05
4,AACATAAG,0.13 ± 0.07
5,CAATTCCA,-0.00806 ± 0.02
6,ATGCCCAC,0.164 ± 0.033
7,CTATAAGA,0.0354 ± 0.00038
8,GTAAGGCA,0.203 ± 0.12
9,ATTAAACC,0.164 ± 0.03
10,ATATCATA,0.253 ± 0.14
11,AGATATGA,0.028 ± 0.0086
12,ACGTGCAA,0.251 ± 0.095
13,AGCACATA,0.0478 ± 0.12
14,CCACGCGA,0.0738 ± 0.016
15,GATAGTAC,0.0698 ± 0.03
16,CGGCCACC,-0.305 ± 0.094
17,ATAGCGCG,0.0731 ± 0.084
18,CGTCTGGC,-0.194 ± 0.022
19,GCATGGTA,0.142 ± 0.082
20,ATTGTGGA,0.0503 ± 0.16
21,AATGTTGG,0.0876 ± 0.073
22,ATACCATG,0.0838 ± 0.02
23,ATATAACA,0.262 ± 0.032

# From the supplement of paper PMC12636033
